Laboratory results reported in PubChem BioAssay (NCI).
About 79,000 compounds went through this panel and 15% of them were active in at least one assay; those are over-represented in the sample as a whole. The source made the active and inactive calls. No stated cut-off is given here; in the data, active means growth inhibition above about 70%; inactive means the rest.

Tests used:
[1] = NCI Yeast Anticancer Drug Screen. Data for the rad50 strain (AID 155);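 further: 0% = growth of vehicle-only cultures of the same strain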; conditions: S. cerevisiae rad50 strain growth inhibition, hits give high values
How it was run: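 Compounds were tested on a yeast strain with an engineered DNA damage repair alteration; the reported value is growth inhibition normalised to vehicle treatment.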

[2] = NCI Yeast Anticancer Drug Screen. Data for the mec2-1 strain (AID 157); conditions: S. cerevisiae mec2-1 strain, hits give high values
How it was run: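 Yeast mec2-1 mutant treated with compound. Readout: growth inhibition vs vehicle controls.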

[3] = NCI Yeast Anticancer Drug Screen. Data for the sgs1 mgt1 strain (AID 161);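 further: 0% = growth of cultures given vehicle only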; conditions: S. cerevisiae sgs1 mgt1 strain, hits give high values
How it was run: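 Genetically altered yeast, compound exposure, growth inhibition relative to vehicle.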

[4] = NCI Yeast Anticancer Drug Screen. Data for the cln2 rad14 strain (AID 165);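 further: 0% = growth equal to vehicle treated cultures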; conditions: S. cerevisiae cln2 rad14 strain, hits give high values
How it was run: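 cln2 rad14 yeast strain; compound exposure; growth inhibition read vs vehicle controls.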

[5] = NCI Yeast Anticancer Drug Screen. Data for the bub3 strain (AID 167); conditions: S. cerevisiae bub3 mutant strain, hits give high values
How it was run: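 Growth of a checkpoint-deficient yeast mutant is measured after compound exposure. Values represent inhibition relative to vehicle.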

[6] = NCI Yeast Anticancer Drug Screen. Data for the mlh1 rad18 strain (AID 175); conditions: S. cerevisiae mlh1 rad18 strain growth inhibition, hits give high values
How it was run: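 Yeast w/ defined DNA-repair lesions; compound exposure; growth vs vehicle controls → % inhibition.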

[7] = at 5.0 µM (retest, dose inferred, filed as 0.5)
[8] = at 50.0 µM (retest, dose inferred, filed as 5.0)

Measured: growth inhibition

Nc1ccc2ccc3cccc4ccc1c2c34
inactive: [1]; [7] 1% | [2]; [7] -37% | [2]; at 50.0 µM 0.45% | [3]; [7] 1% | [3]; at 50.0 µM 48.5% | [4]; [7] -1% | [4]; at 50.0 µM 62.5% | [5]; [7] -2% | [5]; at 50.0 µM 23.8% | [6]; [7] 1%
active: [1]; [8] 98% | [1]; at 50.0 µM 90.3% | [2]; [8] 98% | [3]; [8] 98% | [4]; [8] 99% | [5]; [8] 98% | [6]; [8] 97% | [6]; at 50.0 µM 88.9%

CCCCCCCCCC1OCC(C)O1 (stereo not given)
active: [3]; at 50.0 µM 73.2%
inactive: [1]; [7] 3% | [1]; [8] 30% | [1]; at 50.0 µM 53% | [2]; [7] 3% | [2]; [8] 30% | [2]; at 50.0 µM 44.6% | [3]; [7] -2% | [3]; [8] 38% | [4]; [7] 6% | [4]; [8] 17% | [4]; at 50.0 µM 4% | [5]; [7] 7% | [5]; [8] 36% | [5]; at 50.0 µM 7.7% | [6]; [7] 4% | [6]; [8] 62% | [6]; at 50.0 µM 61.2%

Oc1c(Br)ccc2c(O)c(Br)ccc12
active: [1]; [8] 93% | [1]; at 50.0 µM 89.7% | [2]; [8] 94% | [2]; at 50.0 µM 91% | [3]; [8] 98% | [3]; at 50.0 µM 92.5% | [4]; [8] 98% | [4]; at 50.0 µM 90.5% | [5]; [8] 97% | [5]; at 50.0 µM 90.8% | [6]; [8] 88% | [6]; at 50.0 µM 89.4%
inactive: [1]; [7] 42% | [2]; [7] 51% | [3]; [7] 36% | [4]; [7] 57% | [5]; [7] 53% | [6]; [7] 31%

C1CCC2CC3(CCNCC3)CCC2C1 (stereo not given)
active: [1]; at 50.0 µM 75.2% | [3]; [8] 79% | [3]; at 50.0 µM 88.4% | [4]; [8] 82% | [4]; at 50.0 µM 83.7% | [5]; at 50.0 µM 86.8% | [6]; [8] 73% | [6]; at 50.0 µM 92%
inactive: [1]; [7] 14% | [1]; [8] 55% | [2]; [7] 9% | [2]; [8] 55% | [2]; at 50.0 µM 55.4% | [3]; [7] 16% | [4]; [7] 12% | [5]; [7] 11% | [5]; [8] 66% | [6]; [7] 9%

COc1ccccc1Nc1nc(SC)ncc1SC
active: [1]; [8] 91% | [1]; at 50.0 µM 95.1% | [2]; [8] 75% | [2]; at 50.0 µM 96.4% | [3]; at 50.0 µM 94% | [5]; [8] 93% | [5]; at 50.0 µM 98% | [6]; [8] 82% | [6]; at 50.0 µM 92.2%
inactive: [1]; [7] -4% | [2]; [7] -12% | [3]; [7] -5% | [3]; [8] 69% | [4]; [7] -8% | [4]; [8] 30% | [4]; at 50.0 µM 41.9% | [5]; [7] 1% | [6]; [7] -6%

O=C(Oc1ccccc1)c1ccc2ccccc2c1O
inactive: [1]; [7] -4% | [1]; [8] -38% | [1]; at 50.0 µM 15.8% | [2]; [7] -5% | [2]; [8] -35% | [2]; at 50.0 µM 6.05% | [3]; [7] -5% | [3]; [8] -14% | [3]; at 50.0 µM 2.7% | [4]; [7] -2% | [4]; [8] -59% | [4]; at 50.0 µM -47.1% | [5]; [7] 36% | [5]; [8] 52% | [6]; [7] -4% | [6]; [8] -27% | [6]; at 50.0 µM 4.1%
active: [5]; at 50.0 µM 77.7%

CCCCCCCCCCCCCCCC(=O)NCC[N+](CC)(CC)Cc1ccc(C[N+](CC)(CC)CCNC(=O)CCCCCCCCCCCCCCC)cc1
active: [1]; [7] 99% | [1]; [8] 99% | [1]; at 50.0 µM 99.3% | [2]; [7] 99% | [2]; [8] 100% | [2]; at 50.0 µM 99.6% | [3]; [7] 99% | [3]; [8] 100% | [3]; at 50.0 µM 99.5% | [4]; [7] 99% | [4]; [8] 99% | [4]; at 50.0 µM 99.3% | [5]; [7] 98% | [5]; [8] 99% | [5]; at 50.0 µM 99.5% | [6]; [7] 97% | [6]; [8] 99% | [6]; at 50.0 µM 99.3%

O=[N+]([O-])c1ccc(CO)o1
active: [1]; at 50.0 µM 93.1% | [3]; at 50.0 µM 76.4% | [6]; at 50.0 µM 84.5%
inactive: [1]; [7] 10% | [1]; [8] 68% | [2]; [7] 0% | [2]; [8] 10% | [2]; at 50.0 µM 38.8% | [3]; [7] 2% | [3]; [8] 14% | [4]; [7] 3% | [4]; [8] -2% | [4]; at 50.0 µM 29.1% | [5]; [7] 0% | [5]; [8] 1% | [5]; at 50.0 µM 26.7% | [6]; [7] 6% | [6]; [8] 33%

c1ccc(-c2ccc(-c3cnc(-c4ccc(-c5ccccc5)cc4)o3)cc2)cc1
active: [1]; at 50.0 µM 90.2% | [3]; at 50.0 µM 93% | [5]; at 50.0 µM 93.2% | [6]; at 50.0 µM 92.8%
inactive: [1]; [7] 4% | [1]; [8] 30% | [2]; [7] 3% | [2]; [8] 46% | [2]; at 50.0 µM 53.4% | [3]; [7] 1% | [3]; [8] 66% | [4]; [7] -1% | [4]; [8] 42% | [4]; at 50.0 µM 41.1% | [5]; [7] 8% | [5]; [8] 31% | [6]; [7] -6% | [6]; [8] 64%

O=C(O)C1C(=O)OC2CCCCC21 (stereo not given)
inactive: [1]; [7] 0% | [1]; [8] -4% | [1]; at 50.0 µM 3.25% | [2]; [7] 1% | [2]; [8] 1% | [2]; at 50.0 µM -6.45% | [3]; [7] 1% | [3]; [8] 0% | [3]; at 50.0 µM 0.45% | [4]; [7] -3% | [4]; [8] 1% | [4]; at 50.0 µM 69.4% | [5]; [7] 0% | [5]; [8] -3% | [5]; at 50.0 µM -0.95% | [6]; [7] -2% | [6]; [8] -3% | [6]; at 50.0 µM -2.4%
